Results filed as inconclusive are left out. Values without a mark were called inactive. Calls of active or inactive are those of the source. Calls follow the shape of the dose curve; as a rule, active = well fitted curve in the direction sought with a large enough effect in the repeat runs; inconclusive = weak or mixed curves; inactive = no such curve, though single readings can be large; an effect the other way counts as inactive or inconclusive.

We go through 21 compounds from PubChem BioAssay (Tox21).

The nature of experiment [1]: A CellTox Green Cytotoxicity Assay to monitor cytotoxicity in HEK293 cells - 40 hour (AID 1224871). Also: nearly all actives have a fitted effect of over 45% in size. Also: potency is read from the fitted curve at half-maximal effect. The essentials: (§1)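 Homogeneous no-lysis format: HEK293 cell suspension mixed with CellTox Green reagent, seeded, incubated 5 h at 37 C/5% CO2, then dosed by pintool with compound in DMSO.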
Experiment [2] is described as follows: qHTS RealTime-Glo MT Cell Viability Assay in HEK293 cells - 16 hour (AID 1224872). Also: nearly all actives have a fitted effect of over 50% in size. Also: potency is read from the fitted curve at half-maximal effect. As to activity change, negative = cytotoxicity: top concentration of the series differs between compounds. The essentials:
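Homogeneous bioluminescent viability format in HEK293 cells (600 cells/well). Following 5 h at 37 C/5% CO2, 23 nL compound was pintooled; the signal was measured repeatedly during 40 h incubation.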

A short description of experiment [3]: qHTS RealTime-Glo MT Cell Viability Assay in HepG2 cells - 8 hour (AID 1224873). Also: nearly all actives have a fitted effect of over 55% in size. In a few lines:
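HepG2 cells (600/well) mixed with RealTime-Glo MT reagent, settled 5 h at 37 C/5% CO2 before compound addition. Nonlytic NanoLuc luminescence from viable-cell prosubstrate reduction read repeatedly during 40 h treatment at 37 C.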
For orientation: In qHTS, concentration-response curves come from the screen itself.

Experiment [4] can be described thus: qHTS RealTime-Glo MT Cell Viability Assay in HEK293 cells - 40 hour (AID 1224874). Also: nearly all actives have a fitted effect of over 50% in size. Also: potency is read from the fitted curve at half-maximal effect. The conditions noted are these: RealTime-Glo luminescence; max response: stronger effect = lower value. In a few lines: (§2)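 Measured as luminescence from the same continuously cultured HEK293 wells at successive time points (0, 8, 16, 24, 32, 40 h) after compound addition. Reagent present from seeding; dosing at 5 h; incubation 37 C.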

Experiment [5] can be described thus: A CellTox Green Cytotoxicity Assay to monitor cytotoxicity in HepG2 cells - 16 hour (AID 1224876). Also: nearly all actives have a fitted effect of over 45% in size. In a few lines:
(§3)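 Fluorescent DNA-binding dye, 600 HepG2 cells/well, 5 h preincubation then compound in DMSO; same plates read at 0–40 h, 37 C.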

The nature of experiment [6]: A CellTox Green Cytotoxicity Assay to monitor cytotoxicity in HepG2 cells - 24 hour (AID 1224878). Also: nearly all actives have a fitted effect of over 45% in size. The essentials: as §3
Experiment [7] can be described thus: A CellTox Green Cytotoxicity Assay to monitor cytotoxicity in HepG2 cells - 40 hour (AID 1224879). Also: nearly all actives have a fitted effect of over 40% in size. Also: potency is read from the fitted curve at half-maximal effect. In a few lines: as §3
Experiment [8] can be described thus: qHTS RealTime-Glo MT Cell Viability Assay in HEK293 cells - 0 hour (AID 1224880). Also: top concentration of the series differs between compounds; nearly all actives have a fitted effect of over 45% in size. The essentials:
as §2

Experiment [9] is described as follows: A CellTox Green Cytotoxicity Assay to monitor cytotoxicity in HEK293 cells - 24 hour (AID 1224875). The essentials: as §1
A short description of experiment [10]: qHTS RealTime-Glo MT Cell Viability Assay in HepG2 cells - 32 hour (AID 1224877). Also: nearly all actives have a fitted effect of over 55% in size. In a few lines:
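Cell number in HepG2 cultures estimated from NanoLuc luminescence generated by metabolic reduction of a prosubstrate by living cells. The homogeneous, nonlytic format allowed repeated reads at 0, 8, 16, 24, 32 and 40 h of compound exposure.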
% is scaled to controls: 0 for no effect and ±100 for the full control effect.

As to `CC(C)(C)NC[C@H](O)c1ccc(O)cc1Cl`, the Potency result in [1], in experiment [2], in experiment [5], in experiment [6] and in experiment [7] was “inactive” throughout. The result in [3] and in experiment [8] was inactive. Besides, the max response in [4] was 4.05%.
For `Clc1cc2c(cc1Cl)Oc1cc(Cl)c(Cl)cc1O2`, the figures for the cytotoxicity increase in [1] and in experiment [5] were -35.9% [at 0.29 µM] and -1.02% [at 0.29 µM], respectively. Moreover, the viability change, negative = cytotoxic in experiment [3] is 0.0568% [at 0.29 µM]. Moreover, the activity change in experiment [9] was -30.3% [at 0.29 µM, stronger effect = higher value]. Also, the activity change, negative = cytotoxic in experiment [10] was 1.14% [at 0.29 µM]. In [6], the cytotoxicity was 2.11% [at 0.29 µM]. Also, the Potency in experiment [7] was 0.0268 µM (active). The activity change, negative = cytotoxicity in [8] is -12.5% [at 0.29 µM].
For `CCOC(=O)C(Cl)Cc1cc(-n2nc(C)n(C(F)F)c2=O)c(F)cc1Cl` (configuration not stated), the Potency result in experiment [1], in experiment [5], in [10], in experiment [6] and in [7] was “inactive” each time. Further, the max response in [4] was 2.36%. In [8], the compound was classed as inactive.
Turning to `CC(C)(O)C(Cl)(Cl)Cl`, the Potency result in [1], in experiment [2], in experiment [5], in [6] and in [7] was “inactive” in each case. In addition, the compound was classed as inactive in [3] and in experiment [8]. The max response in [4] is 4.01%.
For the compound `NC(=O)OCCCc1ccccc1`, the Potency entry in experiment [1], in experiment [2], in experiment [5], in experiment [10], in experiment [6] and in experiment [7] was “inactive” each time. Moreover, the result in [3] and in experiment [8] was inactive. The max response in experiment [4] is 2.14%.
For the compound `C/C=C/CC#N`, the Potency in experiment [1] is 56.2 µM (active). For the same compound, the Potency result in [2], in experiment [5], in experiment [10], in [6] and in experiment [7] was “inactive” in each case. In addition, the call in [3] and in [8] was inactive. Moreover, in experiment [4], the max response is 9.52%.
On to `CNC(=O)Oc1cc(C)c(N(C)C)c(C)c1`, for which the Potency result in experiment [1], in experiment [2], in [5], in [6] and in experiment [7] was “inactive” each time. For the same compound, the result in experiment [3] and in experiment [8] was inactive. In addition, the max response in [4] was -10.9%.
Regarding `CCOP(=S)(OCC)SCCl`, the Potency entry in [2], in experiment [9], in experiment [5], in experiment [10], in experiment [6] and in [7] was “inactive” each time. For the same compound, the compound was classed as inactive in [3] and in [8]. The max response in experiment [4] was -0.801%.
Turning to `Brc1c(Br)c(Br)c(Br)c(Br)c1Br`, the cytotoxicity increase in experiment [1] is 4.32% [at 6.97 µM]; in experiment [5], -7.6% [at 6.97 µM]; in [7], -0.0521% [at 6.97 µM]. In experiment [3], the viability change, negative = cytotoxic is -1.77% [at 6.97 µM]. In experiment [4], the max response was 23.1%. Further, the activity change in experiment [9] is 5.24% [at 6.97 µM, stronger effect = higher value]. Besides, in [10], the activity change, negative = cytotoxic is -8.23% [at 6.97 µM]. Moreover, in [6], the cytotoxicity is -0.215% [at 6.97 µM]. Further, in experiment [8], the activity change, negative = cytotoxicity was 0% [at 6.97 µM].
For `COc1cccc(C=O)c1`, the Potency result in experiment [2], in experiment [9], in [5], in experiment [10], in [6] and in experiment [7] was “inactive” in each case. Moreover, the outcome in experiment [3] and in experiment [8] was inactive. Also, the max response in experiment [4] is -0.107%.
Turning to `Cc1ccc(-c2nc3ccc(C)cn3c2CC(=O)N(C)C)cc1`, the Potency entry in experiment [1], in experiment [2], in [9], in experiment [5], in experiment [10] and in experiment [6] was “inactive” each time. Also, the Potency entry in experiment [7] is “inactive”. In addition, the call in [3] and in experiment [8] was inactive.
For the compound `CCN1CCCC1CNC(=O)C(O)(c1ccccc1)c1ccccc1` (configuration not stated), the Potency entry in experiment [1], in experiment [2], in experiment [5], in [6] and in experiment [7] was “inactive” each time. The call in experiment [3] and in [8] was inactive. Besides, the max response in experiment [4] is -2.61%.
As for `CCCOC(=O)Cc1ccc(OCC(=O)N(CC)CC)c(OC)c1`, the Potency result in experiment [2], in [9], in [5], in experiment [10], in [6] and in [7] was “inactive” throughout. For the same compound, the compound was called inactive in [3] and in experiment [8]. Besides, the max response in experiment [4] is -5.19%.
As for `CC(C)(C)c1cc(O)ccc1O`, the Potency entry in [1], in experiment [9], in experiment [5], in experiment [10], in [6] and in experiment [7] was “inactive” throughout. Moreover, the outcome in experiment [3] and in [8] was inactive.
`C[C@H]1CCCC(=O)CCC/C=C/c2cc(O)cc(O)c2C(=O)O1`: the Potency result in experiment [1], in experiment [5], in experiment [10] and in [6] was “inactive” each time. For the same compound, the Potency in experiment [2] is 37.5 µM (active); in experiment [4], 21.1 µM (active). The compound was called inactive in experiment [3] and in [8].
`CC[C@H](O)C(C[C@H](C)N(C)C)(c1ccccc1)c1ccccc1`: the Potency entry in [1], in [2], in [9], in [5], in [6] and in [7] was “inactive” each time. The outcome in experiment [3] and in [8] was inactive.
As for `CCc1cc(OC)c(C[C@H](C)N)cc1OC`, the Potency result in experiment [1], in experiment [2], in experiment [9], in [5], in [10] and in experiment [6] was “inactive” each time. Also, the Potency entry in experiment [7] was “inactive”. Moreover, the outcome in [3] and in experiment [8] was inactive.
Consider `CCOC1Oc2ccc(OS(C)(=O)=O)cc2C1(C)C` (configuration not stated), for which the Potency entry in [1], in [9], in [5], in experiment [10], in experiment [6] and in experiment [7] was “inactive” throughout. Also, the result in experiment [3] and in experiment [8] was inactive. The Potency in [4] is 34.4 µM (active).
As to `CCc1ccc(C2CCNCC2)cc1`, the Potency result in experiment [2], in experiment [9], in experiment [5], in experiment [10], in experiment [6] and in experiment [7] was “inactive” in each case. For the same compound, the call in experiment [3] was inactive. Besides, the max response in [4] is 7.03%.
Consider `NCC1(CC(=O)O)CCCCC1`, for which the Potency entry in experiment [2], in [9], in [5], in experiment [10], in experiment [6] and in experiment [7] was “inactive” in each case. The result in [3] and in [8] was inactive. In addition, the max response in [4] was 1.23%.
Regarding `CC(C)c1ccc(O)cc1`, the Potency result in [1], in [2], in experiment [5], in experiment [6] and in experiment [7] was “inactive” each time. For the same compound, the outcome in [3] and in experiment [8] was inactive. Besides, in experiment [4], the max response is 0.569%.
